The source of these data is PubChem BioAssay (Tox21).

A number with no mark means an inactive call. Activity calls are given as the source filed them. Calls follow the shape of the dose curve; as a rule, active = well fitted curve in the direction sought with a large enough effect in the repeat runs; inconclusive = weak or mixed curves; inactive = flat fitted curve, though single readings scatter.
% is scaled to controls: 0 for no effect and ±100 for the full control effect.

One experiment in a line: qHTS assay to test for compound auto fluorescence at 460 nm (blue) in HepG2 cell free culture (AID 720685). Particulars: Cell-free culture medium, blue autofluorescence 405/460 nm; series mostly up to 91.3 µM; fluorescence, % of fluorescent control: at the top concentration. In short, it runs like this: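 Cell-free plates of MEM plus 10% FBS received 23 nL compound or DMSO vehicle; blue-channel (405/460 nm) intensity scored against triamterene as reference fluorophore.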
(Quantitative high-throughput screening tests each substance at several concentrations.)
Take `O=C1C=CC(=O)C=C1`: the molecule was called inactive.
As to `C=CCc1ccc2c(c1)OCO2`, the call was inactive.
For the molecule `CCCCOCCOP(=O)(OCCOCCCC)OCCOCCCC`, the outcome was inactive.
With `N[C@@H](Cc1ccc(N(CCCl)CCCl)cc1)C(=O)O`, the molecule was classed as inactive.
On to `CCC(=O)O[C@H]1CC[C@H]2[C@@H]3CCC4=CC(=O)CC[C@]4(C)[C@H]3CC[C@]12C`, for which the result was inactive.
`CCOC(=S)S`: the result was inactive.
The same measure, in the same setting: the same measure for `Nn1cnnc1`: “inactive”.
Still for that read-out and setting: next, `c1ccc(N=Nc2ccccc2)cc1`: “inactive”; `COc1ccc(C=O)cc1`: “inactive”.
As to `ClC1C(Cl)C(Cl)C(Cl)C(Cl)C1Cl` (stereo not given), the result was inactive.
Consider `c1ccc(NNc2ccccc2)cc1`, for which the molecule was called inactive.
For the molecule `C[C@]12CCC(=O)C(O)=C1CC[C@@H]1[C@@H]2CC[C@]2(C)C(=O)CC[C@@H]12`, the molecule was called inactive.
As for `CCN(CC)N=O`, the result was inactive.
As to `CCCCN(CCCC)N=O`, the molecule was classed as inactive.
Consider `C=CCN(CC=C)C(=O)C(Cl)Cl`, for which the molecule was called inactive.
On to `O=C(O)C(F)(F)C(F)(F)C(F)(F)C(F)(F)C(F)(F)C(F)(F)C(F)(F)F`, for which the molecule was classed as inactive.
Same read-out and setting: the same measure for `CCOP(=S)(OCC)O/N=C(\C#N)c1ccccc1`: “inactive”; for `Nc1ccc(Cl)c(Cl)c1`: “inactive”; for `N#CCCCl`: “inactive”.
As for `O=[N+]([O-])c1cccc2ccccc12`, the molecule was called inactive.
On to `CCN(CC)C(=O)SCc1ccc(Cl)cc1`, for which the call was inactive.
Regarding `COP(=O)(OC)OC`, the outcome was inactive.
For the molecule `Nc1ccc(-c2ccccc2)cc1`, the result was inactive.
On the same count and under the same terms, next, `O=[N+]([O-])c1ccc(O)c([N+](=O)[O-])c1`: “inactive”; `CN(C)C(=O)Nc1ccc(Cl)cc1`: “inactive”.
The same measure, in the same setting: next, `Oc1cc(Cl)ccc1Oc1ccc(Cl)cc1Cl`: “inactive”; `Nc1ccc(Cl)cc1N`: “inactive”.
For the molecule `COP(=S)(OC)Oc1cc(Cl)c(Cl)cc1Cl`, the outcome was inactive.
On to `CC(C)C(=O)OCC(C)(C)C(OC(=O)C(C)C)C(C)C` (stereo not given), for which the molecule was classed as inactive.
The same measure, in the same setting: the same measure for `C#C[C@]1(O)CC[C@H]2[C@@H]3CCC4=CC(=O)CC[C@]4(C)[C@H]3CC[C@@]21C`: “inactive”.
Take `NNC(N)=S`: the molecule was classed as inactive.
As for `Oc1c(Cl)c(Cl)c(Cl)c(Cl)c1Cl`, the call was inactive.
In the case of `CCCCCCOC(=O)c1ccccc1C(=O)OCCCCCC`, the result was inactive.
On to `Cc1cc(Cl)ccc1OCCCC(=O)O`, for which the molecule was classed as inactive.
On the same count and under the same terms, the same measure for `CC(C)N(C(=O)SCC(Cl)=C(Cl)Cl)C(C)C`: “inactive”; for `O=c1oc2ccccc2c(O)c1C(CC(O)c1ccc(-c2ccc(Br)cc2)cc1)c1ccccc1` (stereo not given): “inactive”; for `CCCCC(CC)COC(=O)c1ccc(C(=O)OCC(CC)CCCC)c(C(=O)OCC(CC)CCCC)c1` (stereo not given): “inactive”.

A further experiment can be described thus: qHTS assay to test for compound auto fluorescence at 535 nm (green) in HepG2 cell free culture (AID 720686). The settings on record: Cell-free medium, green autofluorescence 485/535 nm; series mostly up to 91.3 µM; fluorescence, % of fluorescein control: at the top concentration.
On to `O=C1C=CC(=O)C=C1`, for which the result was inactive.
`C=CCc1ccc2c(c1)OCO2`: the call was inactive.
On to `CCCCOCCOP(=O)(OCCOCCCC)OCCOCCCC`, for which the call was inactive.
As to `N[C@@H](Cc1ccc(N(CCCl)CCCl)cc1)C(=O)O`, the molecule was classed as inactive.
In the case of `CCC(=O)O[C@H]1CC[C@H]2[C@@H]3CCC4=CC(=O)CC[C@]4(C)[C@H]3CC[C@]12C`, the result was inactive.
Consider `CCOC(=S)S`, for which the outcome was inactive.
Take `Nn1cnnc1`: the call was inactive.
Turning to `COc1ccc(C=O)cc1`, the result was inactive.
On to `ClC1C(Cl)C(Cl)C(Cl)C(Cl)C1Cl` (stereo not given), for which the outcome was inactive.
Turning to `CCCCN(CCCC)N=O`, the molecule was classed as inactive.
Regarding `Nc1ccc(Cl)c(Cl)c1`, the molecule was called inactive.
Still for that read-out and setting: next, `N#CCCCl`: “inactive”; `O=[N+]([O-])c1cccc2ccccc12`: “inactive”; `Nc1ccc(-c2ccccc2)cc1`: “inactive”.
For `CN(C)C(=O)Nc1ccc(Cl)cc1`, the molecule was classed as inactive.
Regarding `Oc1cc(Cl)ccc1Oc1ccc(Cl)cc1Cl`, the result was inactive.
With `Nc1ccc(Cl)cc1N`, the “fluorescence, % of fluorescein control” value is 2.56% [at 95.7 µM].
With `COP(=S)(OC)Oc1cc(Cl)c(Cl)cc1Cl`, the outcome was inactive.
As for `C#C[C@]1(O)CC[C@H]2[C@@H]3CCC4=CC(=O)CC[C@]4(C)[C@H]3CC[C@@]21C`, the call was inactive.
On the same count and under the same terms, next, `CC(C)N(C(=O)SCC(Cl)=C(Cl)Cl)C(C)C`: “inactive”.
On to `O=c1oc2ccccc2c(O)c1C(CC(O)c1ccc(-c2ccc(Br)cc2)cc1)c1ccccc1` (stereo not given), for which the molecule was classed as inactive.

The nature of the next experiment: qHTS assay to test for compound auto fluorescence at 460 nm (blue) in HepG2 cells (AID 720687). Particulars: autofluorescence 405/460 nm, 1 h; series mostly up to 91.3 µM; fluorescence, % of fluorescent control: at the top concentration. A digest of the protocol:
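Cells (2,000/well in MEM with 10% FBS) attached overnight at 37 C, then were exposed to compound or DMSO for 1 hr at 37 C, 5% CO2. Fluorescence read at Ex/Em 405/460 nm, expressed as triamterene-equivalent signal.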
On to `O=C1C=CC(=O)C=C1`, for which the outcome was inactive.
Regarding `C=CCc1ccc2c(c1)OCO2`, the result was inactive.
For the molecule `CCCCOCCOP(=O)(OCCOCCCC)OCCOCCCC`, the result was inactive.
`N[C@@H](Cc1ccc(N(CCCl)CCCl)cc1)C(=O)O`: the molecule was called inactive.
Still for that read-out and setting: next, `CCC(=O)O[C@H]1CC[C@H]2[C@@H]3CCC4=CC(=O)CC[C@]4(C)[C@H]3CC[C@]12C`: “inactive”; `CCOC(=S)S`: “inactive”; `Nn1cnnc1`: “inactive”.
Still for that read-out and setting: next, `c1ccc(N=Nc2ccccc2)cc1`: “inactive”.
For the molecule `COc1ccc(C=O)cc1`, the result was inactive.
On to `ClC1C(Cl)C(Cl)C(Cl)C(Cl)C1Cl` (stereo not given), for which the call was inactive.
For the molecule `c1ccc(NNc2ccccc2)cc1`, the molecule was called inactive.
For `C[C@]12CCC(=O)C(O)=C1CC[C@@H]1[C@@H]2CC[C@]2(C)C(=O)CC[C@@H]12`, the molecule was classed as inactive.
In the case of `CCN(CC)N=O`, the call was inactive.
With `CCCCN(CCCC)N=O`, the outcome was inactive.
The same measure, in the same setting: the same measure for `C=CCN(CC=C)C(=O)C(Cl)Cl`: “inactive”; for `O=C(O)C(F)(F)C(F)(F)C(F)(F)C(F)(F)C(F)(F)C(F)(F)C(F)(F)F`: “inactive”.
On to `CCOP(=S)(OCC)O/N=C(\C#N)c1ccccc1`, for which the outcome was inactive.
As to `Nc1ccc(Cl)c(Cl)c1`, the call was inactive.
For `N#CCCCl`, the call was inactive.
For the molecule `O=[N+]([O-])c1cccc2ccccc12`, the call was inactive.
Still for that read-out and setting: the same measure for `CCN(CC)C(=O)SCc1ccc(Cl)cc1`: “inactive”; for `COP(=O)(OC)OC`: “inactive”; for `Nc1ccc(-c2ccccc2)cc1`: “inactive”.
As for `O=[N+]([O-])c1ccc(O)c([N+](=O)[O-])c1`, the call was inactive.
Regarding `CN(C)C(=O)Nc1ccc(Cl)cc1`, the call was inactive.
Take `Oc1cc(Cl)ccc1Oc1ccc(Cl)cc1Cl`: the “fluorescence, % of fluorescent control” value is -0.0142% [at 46 µM].
For `Nc1ccc(Cl)cc1N`, the outcome was inactive.
For `COP(=S)(OC)Oc1cc(Cl)c(Cl)cc1Cl`, the call was inactive.
Take `CC(C)C(=O)OCC(C)(C)C(OC(=O)C(C)C)C(C)C` (stereo not given): the molecule was called inactive.
For the molecule `C#C[C@]1(O)CC[C@H]2[C@@H]3CCC4=CC(=O)CC[C@]4(C)[C@H]3CC[C@@]21C`, the call was inactive.
As for `NNC(N)=S`, the outcome was inactive.
`Oc1c(Cl)c(Cl)c(Cl)c(Cl)c1Cl`: the call was inactive.
For `CCCCCCOC(=O)c1ccccc1C(=O)OCCCCCC`, the molecule was called inactive.
On the same count and under the same terms, next, `Cc1cc(Cl)ccc1OCCCC(=O)O`: “inactive”; `CC(C)N(C(=O)SCC(Cl)=C(Cl)Cl)C(C)C`: “inactive”; `O=c1oc2ccccc2c(O)c1C(CC(O)c1ccc(-c2ccc(Br)cc2)cc1)c1ccccc1` (stereo not given): “inactive”.
For the molecule `CCCCC(CC)COC(=O)c1ccc(C(=O)OCC(CC)CCCC)c(C(=O)OCC(CC)CCCC)c1` (stereo not given), the molecule was classed as inactive.
